Assay results as given in PubChem BioAssay (NCATS).
Records with an inconclusive call do not appear. Where a call stands in place of a potency, no number is given. Activity calls are given as the source filed them. Calls come from the whole dose curve; as a rule, active = well fitted inhibition curve with a large enough effect; inconclusive = small, poorly fitted or top-dose-only effect; inactive = no such curve, though single readings can be large or run the other way.

Experiment: HTS Assay for Allosteric Antagonists of the Human D2 Dopamine Receptor: Hit Validation in HTRF (AID 624455);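 note: stable D1 dopamine receptor cell line scored for blocking the D1 response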
Settings: Cells stably expressing D1 dopamine receptor, inhibition mode; series mostly up to 46.1 µM
Text: Dopamine receptors (DARs) are involved in the etiology and/or therapy of a number of neuropsychiatric and endocrine disorders. For instance, all receptor-based antiparkinsonian drugs work via stimulating the D2 DAR subtype whereas all FDA-approved antipsychotic agents are antagonists of this receptor. […] There are three different types of allosteric modulators that we are seeking, two of which will stimulate or augment receptor signaling, allosteric agonists and potentiators, while the third, allosteric antagonists, will attenuate receptor signaling. The present primary screening assay measures compound antagonism after an EC80 addition of dopamine by tracking calcium flux in a […], inducible Hek293 Trex D2 cell line. This assay measures activity of the hits in the D1 HTRF assay.
NIH Chemical Genomics Center [NCGC]
NIH Molecular Libraries Probe Centers Network [MLPCN]
Assay Submitter (PI): David Sibley
Cells stably expressing the D1 dopamine receptor will be run in an HTRF assay and compounds will be examined for the ability to inhibit the D1 mediated response.

| Structure (SMILES) | Potency |
| --- | --- |
| CC(N=C(NC#N)Nc1ccncc1)C(C)(C)C (stereo not given) | inactive |
| CN(C)CCOC(=O)COc1ccc(Cl)cc1 | inactive |
| CSc1ccc(C(=O)c2[nH]c(=O)[nH]c2C)cc1 | inactive |
| Cc1ccc(S(=O)(=O)NC(=O)NN2CCCCCC2)cc1 | inactive |
| NCCCNCCSP(=O)(O)O | inactive |
| CCN(CC)CCNC(=O)c1ccc(NC(C)=O)cc1 | inactive |
| CCCNC(C)C(=O)Nc1ccccc1C (stereo not given) | inactive |
| CCCC(C(=O)OCCN(CC)CC)(c1ccccc1)c1ccccc1 | inactive |
| N[C@@H](COP(=O)(O)O)C(=O)O | inactive |
| CCCCNc1ccc(C(=O)OCCN(C)C)cc1 | inactive |
| CNCCC(Oc1ccccc1OC)c1ccccc1 (stereo not given) | inactive |
| CCN1CCC[C@H]1CNC(=O)c1c(O)c(Cl)cc(Cl)c1OC | inactive |
| Nc1c2c(nc3ccccc13)CCCC2O (stereo not given) | inactive |
| CCOC(=O)C1=C(C)NC(C)=C(C(=O)OC)C1c1cccc(Cl)c1Cl (stereo not given) | inactive |
| NC(=O)c1cn(Cc2c(F)cccc2F)nn1 | inactive |
| NS(=O)(=O)c1cc2c(cc1Cl)NC(C1CC3C=CC1C3)NS2(=O)=O (stereo not given) | inactive |
| CC(C)(Oc1ccc(CCNC(=O)c2ccc(Cl)cc2)cc1)C(=O)O | inactive |
| COC(=O)[C@H]1[C@H]2C[C@@H]3c4[nH]c5cc(OC)ccc5c4CCN3C[C@H]2C[C@@H](OC(=O)c2cc(OC)c(OC)c(OC)c2)[C@@H]1OC | inactive |
| CCC(=O)c1ccc2c(c1)N(CCCN(C)C)c1ccccc1S2 | inactive |
| CC(C(=O)O)c1ccc(CC2CCCC2=O)cc1 (stereo not given) | inactive |

| Structure (SMILES) | Potency |
| --- | --- |
| Cc1nc2c([nH]1)c(=O)n(C)c(=O)n2Cc1ccco1 | inactive |
| COc1ccc(CN(CCN(C)C)c2ccccn2)cc1 | inactive |
| C[C@@H](O)[C@H]1C(=O)N2C(C(=O)O)=C(SCCN=CN)C[C@H]12 | inactive |
| CN(C)C(=O)Oc1cccc([N+](C)(C)C)c1 | inactive |
| CC(=O)Nc1nnc(S(N)(=O)=O)s1 | inactive |
| OCCN1CCN(CCCN2c3ccccc3C=Cc3ccccc32)CC1 | inactive |
| Cc1nc2ccccn2c(=O)c1CCN1CCC(C(=O)c2ccc(F)cc2)CC1 | inactive |
| CN=C(NC#N)NCCSCc1nc[nH]c1C | inactive |
| NC(=O)c1ncn([C@@H]2O[C@H](CO)[C@@H](O)[C@H]2O)c1O | inactive |
| CCCCNC(=O)NS(=O)(=O)c1ccc(C)cc1 | inactive |
| Cc1nc2sccn2c(=O)c1CCN1CCC(=C(c2ccc(F)cc2)c2ccc(F)cc2)CC1 | inactive |
| Cc1ccc(/C(=C\CN2CCCC2)c2ccccn2)cc1 | inactive |
| CC(C)(C)c1ccc(C(=O)CCCN2CCC(OC(c3ccccc3)c3ccccc3)CC2)cc1 | inactive |
| O=C(O)CN(CCOCCOCCN(CC(=O)O)CC(=O)O)CC(=O)O | inactive |
| COc1ccc([C@@H]2Sc3ccccc3N(CCN(C)C)C(=O)[C@@H]2OC(C)=O)cc1 | inactive |
| CCN(CC)CCOCCOC(=O)C1(c2ccccc2)CCCC1 | inactive |
| C[N+](C)(C)CCCCCCCCCC[N+](C)(C)C | inactive |
| CN/C(=C\[N+](=O)[O-])NCCSCc1ccc(CN(C)C)o1 | inactive |
| C#CCN(C)CCCOc1ccc(Cl)cc1Cl | inactive |
| CCO/C([O-])=N/c1c[n+](N2CCOCC2)no1 | inactive |
